Source: PubChem BioAssay (EPA / NIEHS)
Values joined by “and” are separate entries in the source; they are usually repeats but may differ in a detail not shown here. Identical values can stand only once. Records with an inconclusive call do not appear. Where a structure was tested more than once in an assay, its records may differ in their call. Active and inactive are the calls of the source. Rule for the calls, unless noted: active = hit-call score of the fitted dose curve at least 0.9, where 1 is the maximum; inconclusive = response in the unintended direction; inactive = score below 0.9.

Assays:
[1] = read-out: Thyroid Hormone Responsive (THRSP), THRSP (gene 7069); assay: LTEA_HepaRG_THRSP: Life Technologies and Expression Analysis (LTEA) Assay for Thyroid Hormone Responsive (THRSP) using HepaRG (AID 2283536; active = hit-call score of the fitted dose curve at least 0.9, where 1 is the maximum; inactive = score below 0.9); settings: mRNA level, 48 h; actives raise or lower the signal
Outline: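 Differentiated HepaRG cells treated 48 h in serum-free induction medium with 8 half-log concentrations up to 100 uM (0.5% DMSO), duplicates. THRSP mRNA by TaqMan qRT-PCR normalised to ACTB, GAPDH, POLR2A; bidirectional fit versus DMSO.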

[2] = read-out: Cellular tumor antigen p53 (Homo sapiens) (UniProt P04637); assay: LTEA_HepaRG_TP53: Life Technologies and Expression Analysis (LTEA) Assay for Tumor Protein P53 (TP53) using HepaRG (AID 2283537; active = hit-call score of the fitted dose curve at least 0.9, where 1 is the maximum; inactive = score below 0.9); settings: mRNA level, 48 h; actives raise or lower the signal
Outline: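 Read-out is TP53 transcript level by microfluidic qRT-PCR, normalised to three housekeeping genes and fitted bidirectionally against DMSO. Human HepaRG cells received compounds for 48 h, highest concentration 100 uM.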

[3] = read-out: UDP glucuronosyltransferase (UGT1A1), UGT1A1 (gene 54658); assay: LTEA_HepaRG_UGT1A1: Life Technologies and Expression Analysis (LTEA) Assay for UDP glucuronosyltransferase (UGT1A1) using HepaRG (AID 2283538; active = hit-call score of the fitted dose curve at least 0.9, where 1 is the maximum; inactive = score below 0.9); settings: mRNA level, 48 h; actives raise or lower the signal
Outline: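 Readout is UGT1A1 transcript level by qRT-PCR, normalized to three housekeeping genes, after 48 h chemical treatment of HepaRG cells. Concentrations ran from 100 uM down in half-log steps with 0.5% DMSO, and gain or loss relative to DMSO was fitted.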

[4] = read-out: UDP glucuronosyltransferase (UGT1A6), UGT1A6 (gene 54578); assay: LTEA_HepaRG_UGT1A6: Life Technologies and Expression Analysis (LTEA) Assay for UDP glucuronosyltransferase (UGT1A6) using HepaRG (AID 2283539; active = hit-call score of the fitted dose curve at least 0.9, where 1 is the maximum; inactive = score below 0.9); settings: mRNA level, 48 h; actives raise or lower the signal
Outline: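 Expression was quantified by TaqMan qRT-PCR on Fluidigm arrays with ACTB/GAPDH/POLR2A normalization and bidirectional fitting against 0.5% DMSO. HepaRG cells (~100,000/well) were treated in duplicate for 48 h at eight half-log concentrations up to 100 uM in serum-free induction medium.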

[5] = read-out: X-box binding protein 1 (XBP1), XBP1 (gene 7494); assay: LTEA_HepaRG_XBP1: Life Technologies and Expression Analysis (LTEA) Assay for X-box binding protein 1 (XBP1) using HepaRG (AID 2283540; active = hit-call score of the fitted dose curve at least 0.9, where 1 is the maximum; inactive = score below 0.9); settings: mRNA level, 48 h; actives raise or lower the signal
Outline: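 XBP1 transcript by qRT-PCR (housekeeping-normalized: ACTB, GAPDH, POLR2A) after 48 h chemical treatment of HepaRG cells, 8-point half-log series topping at 100 uM, vehicle 0.5% DMSO. Gain and loss of signal fitted relative to DMSO.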

[6] = LTEA_HepaRG_LDH_cytotoxicity: Cytotoxicity Assessment in the Life Technologies and Expression Analysis (LTEA) Assay (AID 2283563);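 for AC50: LDH activity released into spent culture medium as a marker of cell death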
Outline: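 LDH release into culture medium read after 48 h chemical treatment of HepaRG cells. Duplicate wells, eight-point half-log series topping at 100 uM, 0.5% DMSO vehicle and baseline.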

[7] = ATG_XTT_Cytotoxicity: Cytotoxicity Assessment in the Attagene TRANS-FACTORIAL HepG2 Assay (AID 2283584)
Outline: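 Viability endpoint from XTT after 24 h chemical exposure of reporter-transfected human HepG2 liver cells; signal loss fitted relative to DMSO negative control.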

[8] = TOX21_p53_BLA_p2_viability: Viability Assessment in the Tox21 HCT-116 p53 Agonism Beta-lactamase Assay, Phase 2 (AID 2283591);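 note: compound exposure lasted 16 h at 37 °C; actives lower the ATP signal meaning cytotoxicity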
Outline: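 HCT116 p53-bla cells, 4000/well, dosed after 5 h plating (217-fold dilution of DMSO stocks) and incubated 16 h at 37C. Viability taken as cellular ATP by CellTiter-Glo luminescence after 30 min RT; signal loss marks cytotoxicity.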

[9] = target: Cellular tumor antigen p53 (Homo sapiens) (UniProt P04637); assay: TOX21_p53_BLA_p2_ratio: Tox21 HCT-116 p53 Agonism Beta-lactamase Assay, Ratio, Phase 2 (AID 2283592)
Sequence of Cellular tumor antigen p53 (Homo sapiens) (P04637 whole entry, looked up): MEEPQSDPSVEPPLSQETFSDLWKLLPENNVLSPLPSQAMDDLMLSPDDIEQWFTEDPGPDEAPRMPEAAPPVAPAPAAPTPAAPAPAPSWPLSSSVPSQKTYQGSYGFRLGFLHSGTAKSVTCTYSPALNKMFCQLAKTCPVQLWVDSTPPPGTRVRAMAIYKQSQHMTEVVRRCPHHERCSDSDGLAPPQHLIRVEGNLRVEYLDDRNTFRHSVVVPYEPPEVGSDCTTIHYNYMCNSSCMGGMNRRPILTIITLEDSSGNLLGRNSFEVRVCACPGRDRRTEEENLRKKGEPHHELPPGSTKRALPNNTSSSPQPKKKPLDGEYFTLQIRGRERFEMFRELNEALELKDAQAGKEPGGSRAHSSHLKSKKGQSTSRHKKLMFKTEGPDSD
Outline: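 Gain-of-signal p53 agonism was scored from the beta-lactamase FRET ratio (460/530 nm, 405 nm excitation) in HCT116 cells treated 16 h at 37C, 5% CO2, with DMSO serving as negative control and baseline.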

[10] = TOX21_p53_BLA_p3_viability: Viability Assessment in the Tox21 HCT-116 p53 Agonism Beta-lactamase Assay, Phase 3 (AID 2283593);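 note: cells exposed to compound for 16 h before reading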
Outline: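 HCT116 cells, 4000/well, dosed 5 h after plating by pin transfer (217-fold dilution from DMSO stock) and incubated 16 h at 37C, 5% CO2. Viability read as ATP luminescence with CellTiter-Glo after 30 min at room temperature.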

[11] = target: Cellular tumor antigen p53 (Homo sapiens) (UniProt P04637); assay: TOX21_p53_BLA_p3_ratio: Tox21 HCT-116 p53 Agonism Beta-lactamase Assay, Ratio, Phase 3 (AID 2283596)
Outline: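 HCT116 p53-bla cells (4000/well) given compound in DMSO (217-fold dilution) after 5 h, incubated 16 h at 37C. CCF4-AM substrate 2 h at room temperature; 460/530 nm emission ratio, gain fitted against DMSO.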

[12] = TOX21_p53_BLA_p4_viability: Viability Assessment in the Tox21 HCT-116 p53 Agonism Beta-lactamase Assay, Phase 4 (AID 2283597);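 note: hits lower the luminescence signal meaning cytotoxicity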
Outline: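 Following a 16 h exposure at 37C, the treated HCT116 wells were first read for the FRET ratio. They were then lysed with CellTiter-Glo, and ATP luminescence was recorded after 30 min at room temperature.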

[13] = target: Cellular tumor antigen p53 (Homo sapiens) (UniProt P04637); assay: TOX21_p53_BLA_p5_ratio: Tox21 HCT-116 p53 Agonism Beta-lactamase Assay, Ratio, Phase 5 (AID 2283599)
Outline: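 HCT-116 p53-bla cells (4000/well) plated 5 h, dosed with compound (217-fold DMSO dilution) for 16 h at 37 C; CCF4-AM substrate 2 h at room temperature. Activity is the 460/530 nm emission ratio (405 nm excitation), fitted in gain-of-signal direction versus DMSO.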

[14] = TOX21_p53_BLA_p5_viability: Viability Assessment in the Tox21 HCT-116 p53 Agonism Beta-lactamase Assay, Phase 5 (AID 2283600)
Outline: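 After the 460/530 nm beta-lactamase measurement, the wells received an ATP-detection luciferase reagent; signal was read 30 min later at RT. Compound treatment lasted 16 h on cells pre-incubated 5 h post-seeding.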

[15] = target: Cellular tumor antigen p53 (Homo sapiens) (UniProt P04637); assay: TOX21_p53_BLA_p4_ratio: Tox21 HCT-116 p53 Agonism Beta-lactamase Assay, Ratio, Phase 4 (AID 2283601)
Outline: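 HCT-116 p53 beta-lactamase reporter cells (4000/well) preincubated 5 h, then compound (217-fold dilution of DMSO stock) for 16 h at 37C. CCF4-AM substrate added 2 h at room temperature; 460/530 nm emission ratio fitted upward versus DMSO.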

[16] = Tanguay_ZF_120hpf_MORT_legacy: (Legacy) Oregon State University Tanguay Lab 120 Hour Post-fertilization zebrafish Assay for Mortality (AID 2283633);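 for AC50: fitted as increase in binary mortality versus DMSO negative control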
Outline: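 Static waterborne exposure from 6 to 120 hpf at 28C of single dechorionated wild-type (5D) embryos per well, 0.64% DMSO final. Death recorded present/absent by brightfield at 24 and 120 hpf.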

[17] = Tanguay_ZF_120hpf_YSE_legacy: (Legacy) Oregon State University Tanguay Lab 120 Hour Post-fertilization zebrafish Assay for Yolk Sac Edema (AID 2283634)
Outline: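 Presence or absence of yolk sac edema was recorded at 120 hpf in surviving larvae. These were wild-type Tropical 5D embryos, chorion removed at 4 hpf, held in static exposure at 28C from 6 hpf with 0.64% DMSO vehicle.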

[18] = Tanguay_ZF_120hpf_AXIS_legacy: (Legacy) Oregon State University Tanguay Lab 120 Hour Post-fertilization zebrafish Assay for Body Axis Malformation (AID 2283635)
Outline: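 Binary scoring of axis defects at 120 hpf under brightfield, fitted positive versus DMSO. Tropical 5D embryos, chorion removed by pronase at 4 hpf, were singly exposed in sealed, dark plates at 28C from 6 hpf; DMSO 0.64% final.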

[19] = Tanguay_ZF_120hpf_EYE_legacy: (Legacy) Oregon State University Tanguay Lab 120 Hour Post-fertilization zebrafish Assay for Eye Malformation (AID 2283636);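 note: binary presence or absence of eye malformation scored by brightfield in 120 hpf larvae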
Outline: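 Dechorionated Tropical 5D zebrafish embryos, one per well from 6 hpf, static exposure to 120 hpf at 28C, 0.64% DMSO. Eye malformation scored present/absent by brightfield; dead embryos not scored.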

[20] = Tanguay_ZF_120hpf_SNOU_legacy: (Legacy) Oregon State University Tanguay Lab 120 Hour Post-fertilization zebrafish Assay for Snout Malformation (AID 2283637)
Outline: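 Dechorionated tropical 5D wild-type zebrafish embryos exposed statically from 6 to 120 hpf at 28C, one per well, in 0.64% DMSO. Snout malformation scored as present/absent by brightfield at 120 hpf; dead embryos not scored.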

Measured: AC50

Nc1cc(Cl)cc(C(=O)O)c1Cl
inactive: all assays above

CCCCOC(=O)c1ccccc1C(=O)OCc1ccccc1
inactive: all assays above

Nc1ccc(Cc2ccc(N)cc2)cc1
active: [3] 26.2 µM
not listed: [10]
inactive: all other assays above

C1=Cc2cccc3cccc1c23
not listed: [7]
inactive: all other assays above

OCCCBr
not listed: [7]
inactive: all other assays above

Nc1ccc(Oc2ccc(N)cc2)cc1
active: [3] 78.9 µM
not listed: [10] | [12]
inactive: all other assays above

Clc1ccc(C(c2ccc(Cl)cc2)C(Cl)Cl)cc1
active: [1] 90.5 µM | [3] 6.66 µM | [8] 59.6 µM and 33.7 µM | [9] 68 µM | [11] 48.4 µM | [12] 63.4 µM and 46.7 µM | [13] 89.8 µM and 85.4 µM | [14] 81.2 µM and 73.1 µM | [15] 78.4 µM and 79.1 µM
inactive: [2] | [4] | [5] | [6] | [7] | [9] | [11] | [16] | [17] | [18] | [19] | [20]

CCC[CH2][Sn]([Cl])([CH2]CCC)[CH2]CCC
inactive: [5] | [17] | [18] | [19] | [20]
active: [1] 2.84 µM | [2] 11.6 µM | [3] 3.12 µM | [4] 12.6 µM | [6] 2.98 µM | [8] 1.22 µM and 1.04 µM | [9] 31.8 µM and 46 µM | [10] 921 nM and 958 nM | [11] 25.6 µM and 28.6 µM | [12] 917 nM and 983 nM | [13] 36.5 µM and 31.8 µM | [14] 1.52 µM | [15] 27.7 µM and 25.6 µM | [16] 0.282 µM

Nc1ccc(N=Nc2ccccc2)cc1
active: [1] 11.4 µM | [3] 13 µM | [4] 19.8 µM | [5] 16.8 µM | [6] 11.9 µM
not listed: [7]
inactive: all other assays above

CCN(CC)N=O
not listed: [7]
inactive: all other assays above

ClC1=C(Cl)C2(Cl)C3C(Cl)C=CC3C1(Cl)C2(Cl)Cl (stereo unspecified)
inactive: [1] | [4] | [5] | [6] | [8] | [9] | [11] | [12] | [13] | [14] | [15] | [16] | [17] | [18] | [19] | [20]
active: [2] 14.1 µM | [3] 2.86 µM | [8] 85.9 µM | [12] 45.8 µM | [14] 75 µM

ClCCOCCCl
not listed: [13] | [17] | [19]
inactive: all other assays above
